# The list is not random: actives were taken first. Their share in the collection is about 5.5%.
# Mito fusion act = blocks mitochondrial division or promotes mitochondrial fusion; S. cerevisiae fusion-defective mutant growth rescue, CellTiterGlo 48 h; Potency, µM (titrated, usually from 46.1 µM), for inactives: top-dose growth rescue (activation), actives largely listed as activators; 0.23% of 320,000 active; also: % of control where 0% means no effect; nearly all actives have a fitted effect of over 45% in size
#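 Growth-rescue viability read-out: after 48 h at the non-permissive 37C in glycerol/ethanol YPEG, yeast mitochondrial fusion mutants are measured by CellTiterGlo luminescence; compounds (23 nl pinned per well) restoring growth score as division inhibitors or fusion activators.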
# uPA generation = inhibitors of cell surface uPA generation; cell surface uPA generation assay, qHTS; Potency, µM (top dose mostly 38.3 µM), for the others: top-dose activity change, negative = inhibition, hits mostly inhibitors; 0.31% of 330,000 active; AID 540303; active = well fitted inhibition curve with a large enough effect; inconclusive = small, poorly fitted or top-dose-only effect; inactive = no such curve, though single readings can be large or run the other way; tested in mouse RAW 264.7 cells; also: % is scaled to controls: 0 for no effect and ±100 for the full control effect; nearly all actives have a fitted effect of over 55% in size
# a7 integrin act = activators of alpha7 integrin expression for muscular dystrophy. AID 624291. alpha7betagal myoblasts, beta-gal FDG fluorescence, 48 h. 0.064% of 350,000 active. Potency, µM (titrated, usually from 38.3 µM), without a hit: at the top dose activation, most hits filed as activators;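 also: 100% = response of the positive control SU9516; nearly all actives have a fitted effect of over 60% in size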
#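 alpha7betagal+/- myoblasts (passage 13, 250/well) treated 48 h at 37C with compounds at 1:260 dilution of DMSO stock. Lysed, then beta-galactosidase activity read as FDG fluorescence (ex 480/em 540) after 30 min, with pre-read for autofluorescence.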
# RORgamma inh = inhibitors of mouse ROR gamma transcriptional activity; Drosophila S2 Gal4-RORgamma UAS-luciferase reporter, 20 h; Potency, µM (top dose mostly 53.6 µM), inactives show at the highest dose activity change, negative = inhibition, most hits filed as inhibitors; 5.4% of 310,000 active; also: % is scaled to controls: 0 for no effect and ±100 for the full control effect; nearly all actives have a fitted effect of over 60% in size
# Target sequence (P51450 whole entry, looked up, the tested form may be a part): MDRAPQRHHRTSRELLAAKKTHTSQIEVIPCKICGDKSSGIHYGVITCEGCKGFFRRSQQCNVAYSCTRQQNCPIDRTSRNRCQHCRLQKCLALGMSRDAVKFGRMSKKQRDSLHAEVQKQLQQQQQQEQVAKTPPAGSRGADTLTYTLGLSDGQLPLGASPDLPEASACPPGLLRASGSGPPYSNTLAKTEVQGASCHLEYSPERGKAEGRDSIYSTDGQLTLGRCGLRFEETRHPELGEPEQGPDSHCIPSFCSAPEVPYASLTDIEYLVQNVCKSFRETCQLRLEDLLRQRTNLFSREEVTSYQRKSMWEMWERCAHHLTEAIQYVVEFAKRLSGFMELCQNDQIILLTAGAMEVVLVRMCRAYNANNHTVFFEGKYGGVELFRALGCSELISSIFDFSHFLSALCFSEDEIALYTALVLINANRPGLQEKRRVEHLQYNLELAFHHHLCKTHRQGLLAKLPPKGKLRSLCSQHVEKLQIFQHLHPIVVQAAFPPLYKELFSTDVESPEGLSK
#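 ROR gamma transcriptional activity was tracked as Gal4-UAS luciferase output in stably transfected Drosophila Schneider cells, with compound added 1 hr before 700 uM copper sulfate induction and a 20 hr ambient-temperature incubation.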
# Chronic BCR inh = blocks chronic active B-cell receptor signaling. 0.05% of 340,000 active. ABC-DLBCL IkBa-CBG/CBR reporter, luminescence ratio, 4 h. Potency, µM (highest dose often 46.1 µM), without a hit: at the top dose activity change, negative = inhibition, most hits filed as inhibitors; active = well fitted inhibition curve with a large enough effect in the signal ratio, with a control signal flat, not every such curve was filed as active; inconclusive = small, poorly fitted or top-dose-only effect, or effect the other way, or a change in a side signal; the % refers to the signal ratio;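 also: plate controls were basal doxycycline-induced cells for no effect and cells given 10 µM MG132 for full effect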
#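 Doxycycline induced both beetle luciferases in TMD8 lymphoma cells; IKK-driven degradation limits the IkappaBalpha-fused green signal, while red luminescence normalises for cell number and nonspecific effects. Compounds tested up to 46 uM, 4 hrs.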
# Gal4-VP16 FLuc = counter-screen for ROR gamma inhibitors: Gal4-VP16 reporter; 3.5% of 310,000 active; AID 2546; Potency, µM (top dose mostly 53.6 µM), inactives show at the highest dose activity, negative = inhibition, most hits filed as inhibitors; Drosophila S2 Gal4-VP16 UAS-luciferase, luminescence, 20 h;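 also: Gal4-VP16 expression switched on by copper sulfate through the metallothionein promoter; % is scaled to controls: 0 for no effect and ±100 for the full control effect; nearly all actives have a fitted effect of over 50% in size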
# Numbers without * were called inactive; ? = inconclusive; nt = no result given; [ ] = dose if it differs, or a comment. Unless noted, calls follow the shape of the dose curve; as a rule, active = well fitted curve in the direction sought with a large enough effect; inconclusive = small, poorly fitted or top-dose-only effect, or another doubt; inactive = no such curve, though single readings can be large; an effect the other way counts as inactive or inconclusive. Potency is read from the fitted curve at half-maximal effect.
SMILES,Mito fusion act,uPA generation,a7 integrin act,RORgamma inh,Chronic BCR inh,Gal4-VP16 FLuc
N/C(=N\OC(=O)c1cccc2ccccc12)c1ccc(Br)cc1,0.8%,-10.1%,11.1%,10µM*,6.2%,5.01µM*
CCCCCCCCC(=O)N/N=C(\C)c1ccc(O)cc1O,-33.3%,-5.5%,-14.8%,3.55µM*,-0.2%,?
COC(=O)N1C(=O)[C@](c2ccc(Cl)cc2)(C(C)C)N1C(=O)OC,-1.0%,?,?,-26.6%,?,-16.0%
COc1ccc(NC(=O)N2CCC(CO)(CC3CCCCO3)CC2)c(OC)c1 (stereo unspecified),2.2%,-1.5%,-24.3%,23.7%,3.1%,3.3%
O=C1OC(c2ccccc2)=NC12CC2c1ccc(Cl)cc1 (stereo unspecified),15.6%,-9.5%,10.2%,10µM*,?,5.01µM*
COc1ccc2ccc(OCC(=O)Nc3cc(C)on3)cc2c1,-14.3%,5.7%,30.6%,nt,-0.2%,nt
Cc1cccc(/N=C/c2c(O)c3ccccc3oc2=O)n1,-2.3%,10.1%,-2.3%,-9.4%,?,-5.7%
CC(C)C(=O)Nc1cc(C(F)(F)F)ccc1N1CCOCC1,5.1%,-6.8%,-3.2%,36.7%,2.4%,1.0%
Cc1[nH]c2ccc(-c3n[nH]c(=S)n3Cc3ccccc3)cc2c1C,18.2%,-2.9%,-4.3%,10µM*,-3.1%,-13.8%
Cc1ccc(N2C(=O)C3C4C=CC(CNC(=S)Nc5cccc(Cl)c5)(O4)C3C2=O)cc1 (stereo unspecified),3.3%,-4.0%,-30.0%,?,-0.2%,12.6µM*
C/C(=C\C(=O)c1ccc(Cl)s1)N(C)C,1.3%,-3.6%,0.0%,7.08µM*,2.0%,?
CCc1n[nH]c(=S)n1/N=C/c1ccccc1OCc1ccc(Cl)cc1,-3.1%,4.0%,15.1%,-8.5%,0.0%,-18.4%
C=CCn1c(-c2ccc(C)cc2)nc2ccccc21,5.5%,nt,-39.5%,?,-15.0%,-5.9%
CCn1c(-c2ccc(Cl)cc2)n[nH]c1=S,-4.0%,nt,-3.3%,10µM*,-9.7%,12.6µM*
O=C(OCCc1ccccn1)c1cccc([N+](=O)[O-])c1,nt,2.4%,10.6%,nt,nt,nt
C/C(=N\O)c1ncc(C(F)(F)F)cc1Cl,2.6%,-10.5%,?,-6.1%,-9.3%,-14.2%
O=C(NC1CC1)c1cccc(NC(=O)c2cc(S(=O)(=O)N3CCOCC3)ccc2Cl)c1,5.8%,6.2%,?,nt,-11.3%,nt
Cc1ccc(NS(=O)(=O)N2CCOCC2)cc1Cl,-1.7%,-4.6%,4.1%,0.355µM*,?,29.9%
CC(C)NC(=O)C(=O)NCCC1CCCCN1S(=O)(=O)c1cccs1 (stereo unspecified),-5.0%,3.4%,16.8%,nt,-4.4%,nt
Cc1cnc(CNc2ncncc2-c2ccccc2C#N)cn1,nt,nt,nt,-35.7%,nt,-0.1%
O=C(NC(=S)NN1CCCCC1c1cccnc1)c1ccc(Cl)cc1Cl (stereo unspecified),-2.5%,-0.6%,25.0%,1.58µM*,?,4.47µM*
CC1=NN(C(N)=S)C(=O)C1N=Nc1ccccc1O (stereo unspecified),-10.6%,-3.5%,-36.6%,-40.1%,-0.8%,-28.3%
S=C1CSc2ccccc2N1,-8.9%,1.9%,-15.3%,3.55µM*,-5.5%,7.94µM*
COc1cccc(C2=NN(C(=O)c3cccs3)C(O)(C(F)(F)F)C2)c1 (stereo unspecified),-2.4%,-7.1%,1.2%,27.3%,-20.6%,3.4%[10 µM]
O=C(Nc1ccc(N2CCCCC2)cc1)c1ccccc1,-4.3%,?,?,3.55µM*,?,?
CCCCOc1cccc(C(=O)NC(=S)Nc2cccnc2)c1,-0.3%,1.1%,-16.5%,11.2µM*,-18.6%,?
CN1C[C@@H]2C(c3ccc(Cl)nc3)C3(c4ccccc4)CC2(C3)[C@H]1c1ccccc1 (stereo partly specified),-77.1%,-22.3%,-3.7%,5.7%,?,-3.8%
COc1ccccc1C1CC(=O)Oc2cc3c(cc21)OCO3 (stereo unspecified),nt,nt,nt,11.2%,nt,0.5%
Cc1ccc(COc2ccc(/C=N/O)cc2)cc1,17.6%,-5.2%,-36.8%,8.91µM*,?,?
